Measured values taken from PubChem BioAssay AID686979 (National Center for Advancing Translational Sciences (NCATS), 2013).
Among all 420,000 compounds or so, about 50,000 (12%) were called active. Entries that show only a call come without a potency. Another 26% or so got no clear call; they are omitted. The sample holds actives, similar compounds and a random draw of the others, so the mix is not that of the screen. A number with no mark means an inactive call. Calls follow the shape of the dose curve; as a rule, active = well fitted inhibition curve with a large enough effect; inconclusive = small, poorly fitted or top-dose-only effect; inactive = flat fitted curve, though single readings scatter.

experiment: qHTS for Inhibitors of human tyrosyl-DNA phosphodiesterase 1 (TDP1): qHTS in cells in presence of CPT; conditions: chicken DT40 Tdp1-/-;hTDP1 cells + 20 nM CPT, ATP luminescence, 48 h; series mostly up to 46.2 µM; also: nearly all actives have a fitted effect of over 55% in size
How it was run: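 Chicken DT40 Tdp1-/- cells stably complemented with human TDP1 were seeded at 400 cells/well in medium containing 20 nM camptothecin, exposed to pin-transferred compounds, and grown at 37 °C for at least 48 hr. Viability was read as ATP luminescence.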
Potency is read from the fitted curve at half-maximal effect.

**Q.** With N/C(=N\OC(=O)Nc1ccc(Cl)c(Cl)c1)c1ncc(C(F)(F)F)cc1Cl as the compound, how does the Potency read?
**A.** inactive

**Q.** With O=S1(=O)CC(N2CCN(CCO)CC2)CN1Cc1cn(Cc2ccc(Cl)cc2)nn1 (centres undefined) as the compound, how does the Potency read?
**A.** inactive

**Q.** Which Potency does the source give for CCOc1ccc(-n2cnnn2)cc1S(=O)(=O)N1CCC(C)CC1C (centres undefined) here?
**A.** inactive

**Q.** With COC(=O)c1ccc(COC(=O)C2CCN(S(=O)(=O)c3c(Cl)cccc3Cl)CC2)o1 as the compound, how does the Potency read?
**A.** inactive

**Q.** Which Potency does the source give for COc1ccc(CN2CCc3nc(Nc4ccccc4)ncc3C2)c(OC)c1OC here?
**A.** 16.4 µM (active)

**Q.** Which Potency does the source give for CC(=O)c1ccc(NC(=O)C2CCN(S(=O)(=O)c3c(C)noc3/C=C/c3ccc(C)cc3)CC2)cc1 here?
**A.** inactive

**Q.** For Cc1cc(NC(=O)Nc2c[nH]c(=O)[nH]c2=O)ccc1Br, which Potency is on record?
**A.** inactive

**Q.** With CC(=O)NC1=NN(C(C)=O)C(C)(CCS(=O)(=O)c2ccc(Cl)c(Cl)c2)S1 (centres undefined) as the compound, how does the Potency read?
**A.** inactive

**Q.** For CCOc1cc(/C=N/NC(=O)CN2CCCCC2)ccc1O, which Potency is on record?
**A.** inactive

**Q.** Which Potency does the source give for O=C(NCc1ccccc1)C1CNCC(C(=O)NCc2ccccc2)C1 (centres undefined) here?
**A.** inactive

**Q.** For CCOC(=O)N1CCC(N(CCOC)C(=O)Nc2ccc(C)c(C)c2)CC1, which Potency is on record?
**A.** inactive

**Q.** For O=C(O)Cc1ccc(NC(=O)Nc2cccc3ccccc23)cc1, which Potency is on record?
**A.** inactive

**Q.** With Cc1ccc(N2CC(NC(=O)Cc3cccs3)CC2=O)cc1 (centres undefined) as the compound, how does the Potency read?
**A.** inactive

**Q.** Which Potency does the source give for OCC1(CCOc2ccccc2)CCN(Cc2cn[nH]c2-c2ccccc2)CC1 here?
**A.** inactive

**Q.** Which Potency does the source give for COc1ccc2[nH]c(=O)c(CNc3ccc(C)c(C)c3)cc2c1 here?
**A.** 4.11 µM (active)

**Q.** With CCc1nc2c(OCCOc3ccccc3)cccn2c1N(C)C(=O)c1ccc(OC)cc1 as the compound, how does the Potency read?
**A.** 29.1 µM (active)

**Q.** With CCCCSCCCNC(=O)C1CCC(CNS(=O)(=O)c2ccc(NC(C)=O)cc2)CC1 (centres undefined) as the compound, how does the Potency read?
**A.** inactive

**Q.** Which Potency does the source give for CCN(CC)CCNS(=O)(=O)c1ccc(/C=C/C(=O)O)cc1 here?
**A.** inactive

**Q.** With O=C(COC(=O)CCc1ccc(S(=O)(=O)N2CCOCC2)cc1)Nc1cccc(Cl)c1 as the compound, how does the Potency read?
**A.** inactive

**Q.** With CCN1CCC2(CC1)N=C(c1ccc(F)cc1)C(=S)N2C(=O)c1ccc(C)cc1 as the compound, how does the Potency read?
**A.** 8.2 µM (active)

**Q.** Which Potency does the source give for CCc1ccc(CNC(=O)C2CCN(c3nn4cc(-c5ccc(F)cc5)nc4s3)CC2)cc1 here?
**A.** inactive

**Q.** Which Potency does the source give for CCc1cccc(NC(=O)CCNS(=O)(=O)c2cccc3nonc23)c1 here?
**A.** inactive

**Q.** Which Potency does the source give for S=c1[nH]nc(-c2ccc(Cl)cc2)n1CC1CCCO1 (centres undefined) here?
**A.** inactive

**Q.** For COc1ccc2[nH]c3c(c2c1)CCN1C(=O)C(CC(=O)NCc2cccc(C(F)(F)F)c2)C[C@H](C(=O)N2CCOCC2)[C@@]31C (some centres undefined), which Potency is on record?
**A.** inactive

**Q.** For Cc1nnc(NC(=O)Cn2c(=O)sc3ccccc32)s1, which Potency is on record?
**A.** inactive

**Q.** For Cc1ccc(Cn2c(C)c3cnn(CC(=O)NCc4ccccc4)c(=O)c3c2C)cc1, which Potency is on record?
**A.** 2.91 µM (active)

**Q.** Which Potency does the source give for Cc1nnc(N/N=C/c2cccs2)[nH]c1=O here?
**A.** inactive

**Q.** With CC/C(Cc1ccccc1)=N/NC(=O)CCn1nnc2ccccc21 as the compound, how does the Potency read?
**A.** inactive

**Q.** For O=C(N/N=C/c1c[nH]c2ccccc12)c1cc2ccccc2o1, which Potency is on record?
**A.** 14.6 µM (active)

**Q.** Which Potency does the source give for COc1ccc2c(c1OC)C(=O)N(c1ccc(O)cc1)C2 here?
**A.** inactive

**Q.** Which Potency does the source give for Cc1ccsc1C(=O)N[C@@H](C)c1nnc2ccccn12 here?
**A.** inactive

**Q.** With COc1ccc(S(=O)(=O)NCCCc2ccccc2)cc1 as the compound, how does the Potency read?
**A.** inactive

**Q.** Which Potency does the source give for C#CCOCCOCCOCCNc1nc(N2CCN(C(=O)C([C@@H](C)O)n3cc([C@@H](N)CCCCN)nn3)CC2)nc(N2CCN(C(=O)[C@H](CCCCN)n3cc(CN)nn3)CC2)n1 (some centres undefined) here?
**A.** inactive

**Q.** Which Potency does the source give for O=C(CN1CCOC1=O)N1CCCC(Nc2ccc(F)c(F)c2)C1 (centres undefined) here?
**A.** inactive

**Q.** With Cc1nnsc1C(=O)N/N=C/c1ccccc1Cl as the compound, how does the Potency read?
**A.** inactive

**Q.** With Cc1noc(C)c1S(=O)(=O)N(C)C[C@H]1Oc2ccc(NC(=O)C3CC3)cc2C(=O)N([C@H](C)CO)C[C@@H]1C as the compound, how does the Potency read?
**A.** inactive

**Q.** With O=c1[nH]n2c(=O)c3c([nH]c2c1N=Nc1ccccc1)CCC3 as the compound, how does the Potency read?
**A.** inactive

**Q.** Which Potency does the source give for CC(=O)NCCC(=O)Nc1nc(-c2ccc3c(c2)OCCO3)cs1 here?
**A.** inactive

**Q.** With CC(=NCc1ccco1)C1=C(O)c2ccccc2C1=O as the compound, how does the Potency read?
**A.** inactive

**Q.** Which Potency does the source give for COC(=O)CNS(=O)(=O)c1ccc(Cc2ccc(S(=O)(=O)NCC(=O)OC)cc2)cc1 here?
**A.** inactive

**Q.** With COc1cc([N+](=O)[O-])ccc1NC(=O)COC(=O)CCOc1ccc(C)cc1 as the compound, how does the Potency read?
**A.** 6.51 µM (active)

**Q.** For COc1cccc(-n2nc(C(=O)N3CCN(Cc4ccccc4)CC3)c3ccccc3c2=O)c1, which Potency is on record?
**A.** 20.6 µM (active)

**Q.** For Cc1cc(C)cc(NC(=O)C2CCCN(S(=O)(=O)c3ccc4[nH]c(=O)ccc4c3)C2)c1 (centres undefined), which Potency is on record?
**A.** inactive

**Q.** With COc1ccc(S(=O)(=O)N2CCOC2CNC(=O)C(=O)NCc2ccncc2)cc1C (centres undefined) as the compound, how does the Potency read?
**A.** inactive

**Q.** With COc1ccc(CCNC(=O)CN(c2ccccc2)S(=O)(=O)c2ccccc2)cc1 as the compound, how does the Potency read?
**A.** inactive

**Q.** Which Potency does the source give for CCOC(=O)c1c(-c2ccccc2)oc2cc(Br)c(O)cc12 here?
**A.** inactive

**Q.** With COC(C)C(C(=O)OCC1=CCN2CC[C@H](O)[C@@H]12)C(C)C (some centres undefined) as the compound, how does the activity change, negative = growth inhibition read?
**A.** -27.6% [at 9.04 µM]

**Q.** Which Potency does the source give for COc1ccc(S(=O)(=O)NCC(c2ccco2)N2CCOCC2)cc1 (centres undefined) here?
**A.** inactive

**Q.** With CC(C)(C)c1ccc(CCC2OCC(CN3CCOCC3)O2)cc1 (centres undefined) as the compound, how does the Potency read?
**A.** 20.6 µM (active)

**Q.** Which Potency does the source give for COc1ccc(CC(=O)Nc2nc(-c3ccc(F)c(F)c3)cs2)cc1OC here?
**A.** 10.3 µM (active)

**Q.** For CC1(C)OC(=O)C2=C(C[C@@H](C3CC3)O[C@H]2c2ccc(Cl)cc2)O1, which Potency is on record?
**A.** inactive

**Q.** With O=C(Nc1ccc2nc3n(c(=O)c2c1)CCCC3)c1ccc(Cl)nc1 as the compound, how does the Potency read?
**A.** inactive

**Q.** Which Potency does the source give for CC1(c2ccc3ccccc3c2)NC(=O)N(CC(N)=O)C1=O (centres undefined) here?
**A.** inactive

**Q.** With C=C1O[C@@](CO)(n2cnc3c(N)ncnc32)[C@H](O)[C@@H]1O as the compound, how does the Potency read?
**A.** inactive

**Q.** For COc1cc2nc(N3CCCN(C)CC3)nc(NC3CC3)c2cc1OC, which Potency is on record?
**A.** 7.94 µM (active)

**Q.** For NCCCNC(=S)NCCCN(Cc1ccc(Cl)cc1)c1ccc(Br)cn1, which Potency is on record?
**A.** 15.8 µM (active)

**Q.** With Nc1ccccc1/C=N\N=C/c1ccccc1N as the compound, how does the Potency read?
**A.** inactive

**Q.** Which Potency does the source give for O=C(c1cc(-c2ccc(O)cc2)on1)N1CCOCC1 here?
**A.** inactive

**Q.** Which Potency does the source give for Cc1cc(C)cc(OCC(=O)Nc2ccc(N3CCOCC3)cc2N2CCOCC2)c1 here?
**A.** 20.6 µM (active)

**Q.** For O=C(NCCCN1CCOCC1)c1cn(-c2ccccc2)nc1-c1ccc(F)cc1, which Potency is on record?
**A.** inactive

**Q.** With CC(=O)OCC(=O)C1(O)CCC2C3CC(C)C4=CC(=O)CCC4(C)C3C(O)CC21C (centres undefined) as the compound, how does the Potency read?
**A.** inactive

**Q.** Which Potency does the source give for CC1=C(C(=O)Nc2ccccc2)C(c2ccc(C)cc2)n2nc(SCc3ccccc3C)nc2N1 (centres undefined) here?
**A.** inactive

**Q.** For Cc1ccc2nsnc2c1S(=O)(=O)N1CCCC1C(=O)O (centres undefined), which Potency is on record?
**A.** inactive

**Q.** With CC1(C)O[C@@H]2[C@H](O1)[C@@H](CO)O[C@H]2n1c(N2CCCCC2)nc2c(N)ncnc21 as the compound, how does the Potency read?
**A.** inactive
